PRMT1 FP inh – inhibitors of human PRMT1. recombinant PRMT1, activity-based probe fluorescence polarization. inhibition, % at 2.79 µM. hit rate 1.3% among 370,000. AID 652257;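 active = inhibition above about 21% made by adding two undisclosed values, limit read from the data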
LEDGF integ inh – blocks HIV-1 LEDGF/p75-dependent DNA integration. TR-FRET IN-LEDGF/p75 DNA integration, Eu/Cy5. inhibition, % at 3.7 µM. hit rate 0.64% among 370,000. AID 743269;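 active = inhibition above the screen-wide mean plus 3 SD, cut at about 13% in these data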;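 also: signal is the Cy5 over europium emission ratio at 671 and 618 nm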
MBD2 inh – blocks human MBD2 binding to methylated DNA | TR-FRET, MBD2 binding to methylated oligonucleotide | inhibition, % at 4.4 µM | hit rate 0.31% among 370,000 | AID 686964; in the data active = inhibition above about 13%
Target sequence (Q9UBB5 whole entry, looked up): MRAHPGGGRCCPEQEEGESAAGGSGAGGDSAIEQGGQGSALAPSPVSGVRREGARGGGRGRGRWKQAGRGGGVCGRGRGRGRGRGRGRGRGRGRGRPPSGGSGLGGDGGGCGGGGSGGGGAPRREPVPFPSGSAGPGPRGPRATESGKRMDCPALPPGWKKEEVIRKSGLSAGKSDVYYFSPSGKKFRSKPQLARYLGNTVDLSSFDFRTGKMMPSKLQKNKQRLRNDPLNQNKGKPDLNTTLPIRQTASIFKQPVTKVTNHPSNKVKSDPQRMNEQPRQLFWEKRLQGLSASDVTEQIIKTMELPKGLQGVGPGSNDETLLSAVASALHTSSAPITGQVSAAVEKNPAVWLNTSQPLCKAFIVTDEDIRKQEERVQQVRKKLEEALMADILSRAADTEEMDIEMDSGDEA
UHRF1 MBD2 ctr – human UHRF1 methylated DNA binding inhibitors; Q96T88; UHRF1 binding to methylated oligo, TR-FRET; inhibition, % at 4.4 µM; hit rate 0.75% among 370,000; AID 687016; in the data active = inhibition above about 21%;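 also: UHRF1 SRA domain binding a hemimethylated CpG hairpin DNA probe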
PRMT1 inh conf – PRMT1 (human) inhibition, FP confirmation; hit rate 42% among 3,300; AID 687036; recombinant His-PRMT1, activity-based probe fluorescence polarization; shares compounds with PRMT1 FP inh; inhibition, % at 2.79 µM;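 active = mean inhibition across replicates above the hit cutoff derived for the earlier primary screen, cut at about 22% in these data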
Numbers stand for hits. A selection: hits, their analogues and other compounds. The true share with any hit is near 2.5%.

How did O=C(CSc1ccc(-c2ccco2)nn1)c1ccccc1 do in these assays?
PRMT1 FP inh: 28; LEDGF integ inh: inactive; MBD2 inh: inactive; UHRF1 MBD2 ctr: inactive; PRMT1 inh conf: inactive

What do the screens show for `O=c1c2ccccc2sn1-c1ccc(S(=O)(=O)N2CCCCC2)cc1`?
PRMT1 FP inh: 43.1; LEDGF integ inh: inactive; MBD2 inh: inactive; UHRF1 MBD2 ctr: inactive; PRMT1 inh conf: 62.7

Results for Cc1ccc(-n2sc3ccccc3c2=O)cc1S(=O)(=O)N1CCCCC1 ?
PRMT1 FP inh: 101.4; LEDGF integ inh: inactive; MBD2 inh: inactive; UHRF1 MBD2 ctr: inactive; PRMT1 inh conf: 84.1

Results for COc1ccc(S(=O)(=O)N2CCCCC2)cc1C(=O)Nc1cc(C)on1 ?
PRMT1 FP inh: inactive; LEDGF integ inh: inactive; MBD2 inh: inactive; UHRF1 MBD2 ctr: inactive

What do the screens show for `CC(=O)Nc1ccc(Sc2ccc([N+](=O)[O-])o2)cc1`?
PRMT1 FP inh: 34.1; LEDGF integ inh: inactive; MBD2 inh: inactive; UHRF1 MBD2 ctr: inactive; PRMT1 inh conf: 35.8

What do the screens show for `Cc1ccc2ccccc2c1C(O)c1ncc(-c2ccc(Cl)cc2)[nH]1` (stereo not given)?
PRMT1 FP inh: inactive; LEDGF integ inh: inactive; MBD2 inh: inactive; UHRF1 MBD2 ctr: inactive

How did CCCn1nnc(NC(=O)Cc2ccc(Cl)cc2)n1 do in these assays?
PRMT1 FP inh: inactive; LEDGF integ inh: inactive; MBD2 inh: inactive; UHRF1 MBD2 ctr: inactive

How did CCC(=O)N/N=C/c1ccc(-c2ccc([N+](=O)[O-])cc2)o1 do in these assays?
PRMT1 FP inh: inactive; LEDGF integ inh: inactive; MBD2 inh: inactive; UHRF1 MBD2 ctr: inactive

How did O=C(O)c1ccccc1-c1c2cc(I)c(=O)c(I)c-2oc2c(I)c(O)c(I)cc12 do in these assays?
PRMT1 FP inh: 83; LEDGF integ inh: inactive; MBD2 inh: inactive; UHRF1 MBD2 ctr: inactive; PRMT1 inh conf: 75

How did O=C(O)c1ccccc1Nc1cc(Cl)c2nonc2c1[N+](=O)[O-] do in these assays?
PRMT1 FP inh: 62; LEDGF integ inh: inactive; MBD2 inh: inactive; UHRF1 MBD2 ctr: inactive; PRMT1 inh conf: 48

Results for S=c1[nH]cc(-c2ccccc2)n1-c1ccccc1 ?
PRMT1 FP inh: 34; LEDGF integ inh: inactive; MBD2 inh: inactive; UHRF1 MBD2 ctr: inactive; PRMT1 inh conf: inactive

How did COc1ccccc1C(=O)N/C(=C/c1ccco1)C(=O)Nc1cccc(C(=O)O)c1 do in these assays?
PRMT1 FP inh: 27.6; LEDGF integ inh: inactive; MBD2 inh: inactive; UHRF1 MBD2 ctr: inactive; PRMT1 inh conf: inactive

Results for Cc1[nH]n(-c2ccccc2)c(=S)c1C=NCCCN=Cc1c(C)[nH]n(-c2ccccc2)c1=S ?
PRMT1 FP inh: 81; LEDGF integ inh: inactive; MBD2 inh: inactive; UHRF1 MBD2 ctr: inactive; PRMT1 inh conf: 44

What do the screens show for `CN(C)C1(CNC(=O)c2cccc(S(=O)(=O)Nc3ccc(Br)cc3)c2)CCCCC1`?
PRMT1 FP inh: inactive; LEDGF integ inh: inactive; MBD2 inh: inactive; UHRF1 MBD2 ctr: inactive

How did CCn1c(=O)cc(OCC(=O)NCCCN2CCCC2=O)c2ccccc21 do in these assays?
PRMT1 FP inh: inactive; LEDGF integ inh: inactive; MBD2 inh: inactive; UHRF1 MBD2 ctr: inactive

Results for COc1ccc(CCNC2CC(=O)N(CCc3ccc(OC)c(OC)c3)C2=O)cc1 (stereo not given) ?
PRMT1 FP inh: 78; LEDGF integ inh: inactive; MBD2 inh: inactive; UHRF1 MBD2 ctr: inactive; PRMT1 inh conf: inactive

What do the screens show for `CSCCC1NC(=O)N(CC(=O)Nc2c(Cl)cc(Cl)cc2Cl)C1=O` (stereo not given)?
PRMT1 FP inh: inactive; LEDGF integ inh: inactive; MBD2 inh: inactive; UHRF1 MBD2 ctr: inactive

What do the screens show for `CN(C(=O)COC(=O)c1nc(Cl)c(Cl)c(Cl)c1Cl)C1CCS(=O)(=O)C1` (stereo not given)?
PRMT1 FP inh: inactive; LEDGF integ inh: inactive; MBD2 inh: inactive; UHRF1 MBD2 ctr: inactive

What do the screens show for `NC(=O)NC(=O)CC1S/C(=N/N=C2\CSC(=O)N2)NC1=O` (stereo not given)?
PRMT1 FP inh: 45.2; LEDGF integ inh: inactive; MBD2 inh: inactive; UHRF1 MBD2 ctr: inactive; PRMT1 inh conf: 33.2

How did O=C(NC1CCCCC1)C(C1CC1)n1c(=O)c(-c2ccco2)nc2ccccc21 (stereo not given) do in these assays?
PRMT1 FP inh: inactive; LEDGF integ inh: inactive; MBD2 inh: inactive; UHRF1 MBD2 ctr: inactive

What do the screens show for `CCCCC[C@@H](C)N1C[C@H](COCc2ccccc2)Oc2cc(N3CC[C@@H](O)C3)ccc2S1(=O)=O`?
PRMT1 FP inh: inactive; LEDGF integ inh: inactive; MBD2 inh: inactive; UHRF1 MBD2 ctr: inactive

What do the screens show for `Cc1ccccc1NC(=O)c1ccc(NC(=O)C2CC(=O)OC23CCCCC3)cc1` (stereo not given)?
PRMT1 FP inh: inactive; LEDGF integ inh: inactive; MBD2 inh: inactive; UHRF1 MBD2 ctr: inactive

What do the screens show for `O=C(CSc1nc2nc(-c3cccs3)cc(C(F)(F)F)c2c(=O)[nH]1)C(F)(F)F`?
PRMT1 FP inh: 58; LEDGF integ inh: inactive; MBD2 inh: inactive; UHRF1 MBD2 ctr: inactive; PRMT1 inh conf: 84

Results for O=C(c1ccc(F)cc1)N1CCOCC1 ?
PRMT1 FP inh: inactive; LEDGF integ inh: inactive; MBD2 inh: inactive; UHRF1 MBD2 ctr: inactive

Results for Cc1[nH]c(=S)c(C#N)c(C)c1C(=O)Nc1ccccc1 ?
PRMT1 FP inh: 33.1; LEDGF integ inh: inactive; MBD2 inh: inactive; UHRF1 MBD2 ctr: inactive; PRMT1 inh conf: inactive

What do the screens show for `Oc1ccc(/C=N/n2cc(-c3ccccc3)[nH]c2=S)cc1`?
PRMT1 FP inh: 44.2; LEDGF integ inh: inactive; MBD2 inh: inactive; UHRF1 MBD2 ctr: inactive; PRMT1 inh conf: 23.5

Screening data deposited in PubChem by The Scripps Research Institute Molecular Screening Center.
